From ChEMBL document CHEMBL2218924, “A broad activity screen in support of a chemogenomic map for kinase signalling research and drug discovery” (Biochem J, 2013) come the findings set out here.

For experiment [1], the target named is T1, Mitogen-activated protein kinase kinase kinase 7 (Homo sapiens) (UniProt O43318).
T1 sequence (whole entry): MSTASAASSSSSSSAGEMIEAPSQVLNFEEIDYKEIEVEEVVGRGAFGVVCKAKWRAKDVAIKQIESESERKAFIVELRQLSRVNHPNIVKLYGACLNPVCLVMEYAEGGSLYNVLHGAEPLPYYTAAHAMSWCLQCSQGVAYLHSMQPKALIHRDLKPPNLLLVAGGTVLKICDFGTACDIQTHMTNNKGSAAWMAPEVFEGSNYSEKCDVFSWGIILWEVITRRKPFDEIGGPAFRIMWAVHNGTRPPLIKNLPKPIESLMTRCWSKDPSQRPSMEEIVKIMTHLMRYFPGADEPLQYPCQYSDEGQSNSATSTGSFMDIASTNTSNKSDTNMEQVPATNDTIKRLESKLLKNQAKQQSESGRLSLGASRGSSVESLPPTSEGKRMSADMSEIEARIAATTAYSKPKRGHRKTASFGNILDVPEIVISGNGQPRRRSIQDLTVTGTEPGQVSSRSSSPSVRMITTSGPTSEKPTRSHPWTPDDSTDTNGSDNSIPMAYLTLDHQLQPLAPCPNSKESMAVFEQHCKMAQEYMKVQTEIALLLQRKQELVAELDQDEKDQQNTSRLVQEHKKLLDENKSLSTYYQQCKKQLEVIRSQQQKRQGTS
The settings on record: at 1 µM.

Experiment [2] deals with T1, Mitogen-activated protein kinase kinase kinase 7 (Homo sapiens). The settings on record: at 10 µM.
Experiment [3] concerns the target T2, Serine/threonine-protein kinase TAO1 (Homo sapiens) (UniProt Q7L7X3).
T2 sequence (whole entry): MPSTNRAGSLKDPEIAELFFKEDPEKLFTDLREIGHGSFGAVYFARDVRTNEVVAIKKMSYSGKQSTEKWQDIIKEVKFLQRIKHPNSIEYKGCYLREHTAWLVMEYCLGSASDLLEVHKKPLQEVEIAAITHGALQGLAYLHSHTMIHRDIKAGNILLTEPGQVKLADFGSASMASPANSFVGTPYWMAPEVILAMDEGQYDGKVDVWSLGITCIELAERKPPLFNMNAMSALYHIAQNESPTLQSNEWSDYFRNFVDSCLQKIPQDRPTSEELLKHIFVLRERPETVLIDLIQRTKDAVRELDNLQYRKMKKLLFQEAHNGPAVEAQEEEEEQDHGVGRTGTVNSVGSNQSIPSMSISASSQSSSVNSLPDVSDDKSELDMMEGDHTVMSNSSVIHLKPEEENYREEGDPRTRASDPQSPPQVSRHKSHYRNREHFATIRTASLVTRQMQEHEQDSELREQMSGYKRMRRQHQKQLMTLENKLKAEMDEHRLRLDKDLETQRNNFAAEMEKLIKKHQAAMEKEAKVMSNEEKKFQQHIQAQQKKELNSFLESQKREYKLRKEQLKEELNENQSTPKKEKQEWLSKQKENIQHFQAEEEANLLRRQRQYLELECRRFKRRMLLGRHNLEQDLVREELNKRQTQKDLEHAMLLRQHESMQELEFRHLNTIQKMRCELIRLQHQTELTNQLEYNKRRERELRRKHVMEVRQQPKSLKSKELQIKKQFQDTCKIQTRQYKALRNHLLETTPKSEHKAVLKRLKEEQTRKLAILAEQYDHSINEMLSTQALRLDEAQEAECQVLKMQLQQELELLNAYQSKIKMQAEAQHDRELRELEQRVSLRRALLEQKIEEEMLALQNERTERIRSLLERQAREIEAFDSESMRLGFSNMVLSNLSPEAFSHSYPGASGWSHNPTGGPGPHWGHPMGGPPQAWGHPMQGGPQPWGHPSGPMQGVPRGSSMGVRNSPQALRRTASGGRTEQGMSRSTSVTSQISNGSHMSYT
The following applies: at 1 µM.

The target of experiment [4] is T2, Serine/threonine-protein kinase TAO1 (Homo sapiens). The settings on record: at 10 µM.
The target in experiment [5] is T3, Serine/threonine-protein kinase TAO2 (Homo sapiens) (UniProt Q9UL54).
T3 sequence (whole entry): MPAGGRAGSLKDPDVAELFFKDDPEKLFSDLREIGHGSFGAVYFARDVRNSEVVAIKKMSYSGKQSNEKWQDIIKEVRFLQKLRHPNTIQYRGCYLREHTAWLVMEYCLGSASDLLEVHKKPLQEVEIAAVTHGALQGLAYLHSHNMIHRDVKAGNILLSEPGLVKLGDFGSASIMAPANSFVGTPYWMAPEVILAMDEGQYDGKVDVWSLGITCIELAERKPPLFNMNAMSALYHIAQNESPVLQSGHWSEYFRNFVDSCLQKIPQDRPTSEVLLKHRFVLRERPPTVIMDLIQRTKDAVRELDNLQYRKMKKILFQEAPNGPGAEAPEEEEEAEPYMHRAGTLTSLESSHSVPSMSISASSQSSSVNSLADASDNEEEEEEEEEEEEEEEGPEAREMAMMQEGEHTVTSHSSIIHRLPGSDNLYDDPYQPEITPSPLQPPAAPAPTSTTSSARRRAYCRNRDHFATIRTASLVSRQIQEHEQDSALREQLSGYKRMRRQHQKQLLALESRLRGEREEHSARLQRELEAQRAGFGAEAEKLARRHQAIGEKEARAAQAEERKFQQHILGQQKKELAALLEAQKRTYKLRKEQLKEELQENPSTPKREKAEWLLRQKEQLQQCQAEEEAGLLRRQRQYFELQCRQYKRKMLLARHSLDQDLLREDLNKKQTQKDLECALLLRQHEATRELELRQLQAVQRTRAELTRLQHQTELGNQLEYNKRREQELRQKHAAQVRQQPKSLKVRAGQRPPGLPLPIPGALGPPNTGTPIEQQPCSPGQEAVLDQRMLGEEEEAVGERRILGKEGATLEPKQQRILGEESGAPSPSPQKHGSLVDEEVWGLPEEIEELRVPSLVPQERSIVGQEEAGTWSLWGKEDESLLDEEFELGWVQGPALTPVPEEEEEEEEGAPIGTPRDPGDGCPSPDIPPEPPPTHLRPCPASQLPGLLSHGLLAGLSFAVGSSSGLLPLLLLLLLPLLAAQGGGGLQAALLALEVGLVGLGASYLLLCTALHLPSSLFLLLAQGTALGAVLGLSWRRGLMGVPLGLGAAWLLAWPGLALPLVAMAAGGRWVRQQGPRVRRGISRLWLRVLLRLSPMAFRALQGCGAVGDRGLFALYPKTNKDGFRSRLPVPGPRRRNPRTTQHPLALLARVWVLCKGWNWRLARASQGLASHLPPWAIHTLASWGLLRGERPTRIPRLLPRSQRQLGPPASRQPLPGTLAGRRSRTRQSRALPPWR
The following applies: at 1 µM.

For experiment [6], the target named is T3, Serine/threonine-protein kinase TAO2 (Homo sapiens). The following applies: at 10 µM.
The target in experiment [7] is T4, Serine/threonine-protein kinase TAO3 (Homo sapiens) (UniProt Q9H2K8).
T4 sequence (whole entry): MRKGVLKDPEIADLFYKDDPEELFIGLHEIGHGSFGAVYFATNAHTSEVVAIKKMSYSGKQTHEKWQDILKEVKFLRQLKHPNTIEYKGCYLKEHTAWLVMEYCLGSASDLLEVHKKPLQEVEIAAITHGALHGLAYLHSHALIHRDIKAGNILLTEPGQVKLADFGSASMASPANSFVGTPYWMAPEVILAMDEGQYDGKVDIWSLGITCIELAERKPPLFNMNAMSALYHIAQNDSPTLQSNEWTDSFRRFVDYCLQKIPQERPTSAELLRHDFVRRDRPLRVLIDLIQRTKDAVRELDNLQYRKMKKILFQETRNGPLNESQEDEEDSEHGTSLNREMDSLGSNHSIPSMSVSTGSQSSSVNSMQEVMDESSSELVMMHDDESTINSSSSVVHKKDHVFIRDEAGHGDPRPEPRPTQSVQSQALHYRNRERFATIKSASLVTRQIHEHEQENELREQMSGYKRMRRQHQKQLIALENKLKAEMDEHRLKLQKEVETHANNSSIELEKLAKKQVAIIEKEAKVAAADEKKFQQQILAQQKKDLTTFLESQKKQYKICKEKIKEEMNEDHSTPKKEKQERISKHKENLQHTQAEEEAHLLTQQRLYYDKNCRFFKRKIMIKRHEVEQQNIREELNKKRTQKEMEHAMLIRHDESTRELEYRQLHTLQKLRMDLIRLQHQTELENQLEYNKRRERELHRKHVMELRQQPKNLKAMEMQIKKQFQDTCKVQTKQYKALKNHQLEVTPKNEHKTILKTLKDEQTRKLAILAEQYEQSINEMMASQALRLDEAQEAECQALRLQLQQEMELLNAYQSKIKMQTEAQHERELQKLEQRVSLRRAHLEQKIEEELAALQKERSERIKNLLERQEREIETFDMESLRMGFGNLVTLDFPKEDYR
The following applies: at 1 µM.

Experiment [8] has as its target T4, Serine/threonine-protein kinase TAO3 (Homo sapiens). The settings on record: at 10 µM.
Experiment [9] deals with T5, Serine/threonine-protein kinase TBK1 (Homo sapiens) (UniProt Q9UHD2).
T5 sequence (whole entry): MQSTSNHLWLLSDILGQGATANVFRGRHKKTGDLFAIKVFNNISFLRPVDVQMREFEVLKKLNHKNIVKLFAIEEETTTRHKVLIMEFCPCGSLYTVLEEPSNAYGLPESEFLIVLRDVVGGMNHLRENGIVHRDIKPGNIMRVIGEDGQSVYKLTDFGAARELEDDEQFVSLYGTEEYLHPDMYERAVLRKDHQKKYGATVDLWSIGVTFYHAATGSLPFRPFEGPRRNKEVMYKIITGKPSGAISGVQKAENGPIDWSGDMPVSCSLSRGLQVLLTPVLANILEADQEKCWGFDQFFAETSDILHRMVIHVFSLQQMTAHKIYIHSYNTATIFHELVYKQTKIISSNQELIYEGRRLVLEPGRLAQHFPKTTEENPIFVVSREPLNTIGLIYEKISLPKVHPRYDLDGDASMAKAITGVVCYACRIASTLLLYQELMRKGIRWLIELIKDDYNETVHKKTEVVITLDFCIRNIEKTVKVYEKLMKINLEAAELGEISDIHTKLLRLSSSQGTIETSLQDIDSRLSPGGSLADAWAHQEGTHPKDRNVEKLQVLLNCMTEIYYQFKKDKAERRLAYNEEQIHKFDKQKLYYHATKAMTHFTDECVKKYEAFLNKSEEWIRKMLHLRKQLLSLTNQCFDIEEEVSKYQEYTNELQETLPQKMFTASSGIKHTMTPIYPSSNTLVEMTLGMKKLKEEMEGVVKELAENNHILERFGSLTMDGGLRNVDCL
The settings on record: at 1 µM.

The target in experiment [10] is T5, Serine/threonine-protein kinase TBK1 (Homo sapiens). The settings on record: at 10 µM.
Experiment [11] deals with T6, TGF-beta receptor type-1 (Homo sapiens) (UniProt P36897).
T6 sequence (whole entry): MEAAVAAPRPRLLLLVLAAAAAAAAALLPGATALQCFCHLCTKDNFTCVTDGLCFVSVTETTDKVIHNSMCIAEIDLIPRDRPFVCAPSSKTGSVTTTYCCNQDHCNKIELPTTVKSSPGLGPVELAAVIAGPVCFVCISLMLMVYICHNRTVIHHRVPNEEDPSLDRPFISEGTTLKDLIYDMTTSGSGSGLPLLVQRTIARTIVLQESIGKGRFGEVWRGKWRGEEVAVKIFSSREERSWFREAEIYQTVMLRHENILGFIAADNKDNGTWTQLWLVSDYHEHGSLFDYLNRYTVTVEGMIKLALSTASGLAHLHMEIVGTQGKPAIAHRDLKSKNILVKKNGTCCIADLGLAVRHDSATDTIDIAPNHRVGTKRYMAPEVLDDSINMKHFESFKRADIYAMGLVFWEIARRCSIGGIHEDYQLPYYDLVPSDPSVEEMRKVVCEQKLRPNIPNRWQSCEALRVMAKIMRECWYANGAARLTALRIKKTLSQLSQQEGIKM
The following applies: at 1 µM.

The target of experiment [12] is T6, TGF-beta receptor type-1 (Homo sapiens). The following applies: at 10 µM.
The target of experiment [13] is T7, Inhibitor of nuclear factor kappa-B kinase subunit alpha (Homo sapiens) (UniProt O15111).
T7 sequence (whole entry): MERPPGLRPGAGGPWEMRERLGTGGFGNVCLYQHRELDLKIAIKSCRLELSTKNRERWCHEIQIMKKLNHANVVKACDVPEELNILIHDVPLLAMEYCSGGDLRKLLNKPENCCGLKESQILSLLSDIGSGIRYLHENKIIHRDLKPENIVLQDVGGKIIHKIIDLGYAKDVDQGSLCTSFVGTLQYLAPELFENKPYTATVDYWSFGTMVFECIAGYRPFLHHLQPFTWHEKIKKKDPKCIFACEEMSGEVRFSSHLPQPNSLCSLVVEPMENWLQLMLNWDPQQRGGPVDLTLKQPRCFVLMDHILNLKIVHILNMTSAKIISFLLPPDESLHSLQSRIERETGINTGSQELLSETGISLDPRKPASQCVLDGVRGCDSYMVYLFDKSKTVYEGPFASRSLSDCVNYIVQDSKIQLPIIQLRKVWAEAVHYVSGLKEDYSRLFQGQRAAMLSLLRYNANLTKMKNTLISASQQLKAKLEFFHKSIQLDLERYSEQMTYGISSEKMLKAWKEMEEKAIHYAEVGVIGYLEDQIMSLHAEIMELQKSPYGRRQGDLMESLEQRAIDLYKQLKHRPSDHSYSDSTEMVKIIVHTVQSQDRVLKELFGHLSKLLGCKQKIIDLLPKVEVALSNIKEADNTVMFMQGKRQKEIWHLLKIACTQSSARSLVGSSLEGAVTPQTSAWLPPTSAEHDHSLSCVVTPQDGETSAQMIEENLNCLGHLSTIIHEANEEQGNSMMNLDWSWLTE
The following applies: at 1 µM.

In experiment [14] the target is T7, Inhibitor of nuclear factor kappa-B kinase subunit alpha (Homo sapiens). The settings on record: at 10 µM.
The target in experiment [15] is Insulin receptor (Homo sapiens) (UniProt P06213). The settings on record: at 1 µM.
Sequence of Insulin receptor (Homo sapiens) (P06213 28-758 limits assumed): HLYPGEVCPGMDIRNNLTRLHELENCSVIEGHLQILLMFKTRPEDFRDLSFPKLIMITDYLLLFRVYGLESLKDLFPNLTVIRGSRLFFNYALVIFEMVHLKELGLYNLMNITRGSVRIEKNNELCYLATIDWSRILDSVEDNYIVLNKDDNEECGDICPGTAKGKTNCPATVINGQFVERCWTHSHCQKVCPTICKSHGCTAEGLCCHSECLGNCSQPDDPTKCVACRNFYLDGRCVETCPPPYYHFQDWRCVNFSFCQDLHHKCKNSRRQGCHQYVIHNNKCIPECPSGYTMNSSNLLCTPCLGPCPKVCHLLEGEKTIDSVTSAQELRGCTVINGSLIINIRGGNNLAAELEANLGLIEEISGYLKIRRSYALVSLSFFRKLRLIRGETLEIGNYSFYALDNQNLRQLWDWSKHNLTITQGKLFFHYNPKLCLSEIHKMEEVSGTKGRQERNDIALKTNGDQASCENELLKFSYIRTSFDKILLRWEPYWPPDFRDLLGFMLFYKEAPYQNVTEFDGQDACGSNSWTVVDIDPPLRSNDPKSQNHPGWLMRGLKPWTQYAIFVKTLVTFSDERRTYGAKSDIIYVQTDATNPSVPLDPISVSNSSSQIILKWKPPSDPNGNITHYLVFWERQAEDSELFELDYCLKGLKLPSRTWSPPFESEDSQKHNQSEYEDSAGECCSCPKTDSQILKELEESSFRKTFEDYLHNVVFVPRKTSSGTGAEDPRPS
Sequence of Insulin receptor (Homo sapiens) (P06213 763-1382 limits assumed): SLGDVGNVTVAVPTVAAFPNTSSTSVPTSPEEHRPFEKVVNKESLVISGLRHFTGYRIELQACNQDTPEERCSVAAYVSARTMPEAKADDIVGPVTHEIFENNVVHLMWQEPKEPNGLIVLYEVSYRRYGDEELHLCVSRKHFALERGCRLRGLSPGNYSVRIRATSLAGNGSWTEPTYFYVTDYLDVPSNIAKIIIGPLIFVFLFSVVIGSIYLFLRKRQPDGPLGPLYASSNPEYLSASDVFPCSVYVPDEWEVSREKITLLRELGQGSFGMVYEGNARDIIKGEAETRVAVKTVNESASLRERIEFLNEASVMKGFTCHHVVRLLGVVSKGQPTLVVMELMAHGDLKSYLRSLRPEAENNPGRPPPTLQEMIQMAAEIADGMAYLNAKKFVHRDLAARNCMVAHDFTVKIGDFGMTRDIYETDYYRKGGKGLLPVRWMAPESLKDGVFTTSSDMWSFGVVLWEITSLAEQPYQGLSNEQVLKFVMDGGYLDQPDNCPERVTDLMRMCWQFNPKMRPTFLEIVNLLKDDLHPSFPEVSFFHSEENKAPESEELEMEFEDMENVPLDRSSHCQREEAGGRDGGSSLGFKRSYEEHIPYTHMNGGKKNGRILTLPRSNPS

For `Cn1sc(=O)n(Cc2ccccc2)c1=O`, the residual activity in [1] turned out to be 85%; in [2] it was 79%; in experiment [3] it was 87%; in experiment [4], 85%; in experiment [5], 95%; in experiment [6] it was 91%. Moreover, the residual activity in experiment [7] is 91%; in [8], 91%; in experiment [9] it was 61%; in experiment [10], 55%; in experiment [11], 77%; in [12] it was 72%. Moreover, the residual activity in experiment [13] was found to be 91%; in [14], 93%; in experiment [15] it was 93%.
